For assay [1], the target named is Mitogen-activated protein kinase 10 (Homo sapiens) (UniProt P53779). Conditions: at 10 µM.
For assay [2], the target named is Vascular endothelial growth factor receptor 2 (Homo sapiens) (UniProt P35968). Conditions: at 1 µM.
Assay [3] shares this target. Conditions: at 10 µM.
Assay [4] deals with LIM domain kinase 1 (Homo sapiens) (UniProt P53667). Conditions: at 1 µM.
The target is the same in assay [5]. Conditions: at 10 µM.
Assay [6] deals with T1, Serine/threonine-protein kinase STK11 (Homo sapiens) (UniProt Q15831).
T1 sequence (whole entry): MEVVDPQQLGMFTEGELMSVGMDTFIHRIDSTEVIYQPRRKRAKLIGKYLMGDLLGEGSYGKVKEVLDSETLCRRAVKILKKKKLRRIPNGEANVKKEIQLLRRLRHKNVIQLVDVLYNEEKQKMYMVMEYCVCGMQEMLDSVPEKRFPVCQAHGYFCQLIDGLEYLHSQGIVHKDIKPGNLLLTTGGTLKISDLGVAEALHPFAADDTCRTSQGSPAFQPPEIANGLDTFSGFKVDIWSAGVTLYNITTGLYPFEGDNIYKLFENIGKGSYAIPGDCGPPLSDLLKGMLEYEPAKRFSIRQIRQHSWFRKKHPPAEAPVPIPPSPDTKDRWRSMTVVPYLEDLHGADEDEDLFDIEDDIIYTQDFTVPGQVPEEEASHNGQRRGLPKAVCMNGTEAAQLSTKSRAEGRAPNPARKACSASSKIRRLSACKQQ
Conditions: at 1 µM.

In assay [7] the target is T1, Serine/threonine-protein kinase STK11 (Homo sapiens). Conditions: at 10 µM.
Assay [8] addresses Serine/threonine-protein kinase 10 (Homo sapiens) (UniProt O94804). Conditions: at 1 µM.
Assay [9] has the same target. Conditions: at 10 µM.
In assay [10] the target is Tyrosine-protein kinase Lck (Homo sapiens) (UniProt P06239). Conditions: at 1 µM.
Sequence of Tyrosine-protein kinase Lck (Homo sapiens) (P06239 2-509 limits assumed): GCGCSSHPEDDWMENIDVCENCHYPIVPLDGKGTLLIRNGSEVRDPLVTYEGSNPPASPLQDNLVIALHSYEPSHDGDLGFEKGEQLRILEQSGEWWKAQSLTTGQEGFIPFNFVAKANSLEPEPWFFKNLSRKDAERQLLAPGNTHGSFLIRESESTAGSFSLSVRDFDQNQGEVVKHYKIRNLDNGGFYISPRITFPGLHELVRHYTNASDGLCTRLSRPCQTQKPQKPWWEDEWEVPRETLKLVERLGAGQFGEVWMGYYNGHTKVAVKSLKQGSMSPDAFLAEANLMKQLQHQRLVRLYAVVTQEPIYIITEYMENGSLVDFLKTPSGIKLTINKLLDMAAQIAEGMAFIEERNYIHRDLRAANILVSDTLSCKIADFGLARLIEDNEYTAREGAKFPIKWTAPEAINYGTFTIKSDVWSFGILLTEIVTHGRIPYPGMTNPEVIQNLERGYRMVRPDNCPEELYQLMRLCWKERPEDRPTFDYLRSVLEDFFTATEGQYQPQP

Sequence of Mitogen-activated protein kinase 10 (Homo sapiens) (P53779 whole entry): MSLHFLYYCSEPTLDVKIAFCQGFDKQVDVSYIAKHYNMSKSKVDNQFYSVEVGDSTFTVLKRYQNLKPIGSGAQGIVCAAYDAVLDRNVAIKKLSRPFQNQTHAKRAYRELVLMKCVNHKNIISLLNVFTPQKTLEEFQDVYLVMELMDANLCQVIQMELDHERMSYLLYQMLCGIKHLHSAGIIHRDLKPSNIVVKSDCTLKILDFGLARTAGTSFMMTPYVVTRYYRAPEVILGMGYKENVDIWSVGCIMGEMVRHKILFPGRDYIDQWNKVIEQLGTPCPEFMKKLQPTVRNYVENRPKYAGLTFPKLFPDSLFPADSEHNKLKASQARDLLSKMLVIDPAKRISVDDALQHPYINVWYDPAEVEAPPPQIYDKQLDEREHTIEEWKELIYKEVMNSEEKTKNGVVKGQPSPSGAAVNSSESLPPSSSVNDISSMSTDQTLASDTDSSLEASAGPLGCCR
Sequence of LIM domain kinase 1 (Homo sapiens) (P53667 whole entry, looked up, the tested form may be a part): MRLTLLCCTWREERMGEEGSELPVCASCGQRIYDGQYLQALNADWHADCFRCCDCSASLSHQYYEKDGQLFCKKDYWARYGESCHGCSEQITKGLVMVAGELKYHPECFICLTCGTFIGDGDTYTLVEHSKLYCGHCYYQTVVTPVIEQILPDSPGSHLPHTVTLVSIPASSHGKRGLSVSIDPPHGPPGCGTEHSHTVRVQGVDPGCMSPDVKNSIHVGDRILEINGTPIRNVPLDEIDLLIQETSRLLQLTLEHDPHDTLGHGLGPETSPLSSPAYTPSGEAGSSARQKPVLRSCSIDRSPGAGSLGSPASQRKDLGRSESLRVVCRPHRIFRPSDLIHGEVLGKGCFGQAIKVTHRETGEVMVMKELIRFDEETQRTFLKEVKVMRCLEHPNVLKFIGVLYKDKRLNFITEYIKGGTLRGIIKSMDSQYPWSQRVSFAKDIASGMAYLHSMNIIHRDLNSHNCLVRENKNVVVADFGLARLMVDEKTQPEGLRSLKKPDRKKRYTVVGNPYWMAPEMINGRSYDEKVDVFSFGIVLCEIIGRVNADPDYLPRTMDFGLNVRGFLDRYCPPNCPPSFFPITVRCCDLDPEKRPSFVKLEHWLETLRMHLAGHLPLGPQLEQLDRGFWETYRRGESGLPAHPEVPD
Sequence of Vascular endothelial growth factor receptor 2 (Homo sapiens) (P35968 whole entry): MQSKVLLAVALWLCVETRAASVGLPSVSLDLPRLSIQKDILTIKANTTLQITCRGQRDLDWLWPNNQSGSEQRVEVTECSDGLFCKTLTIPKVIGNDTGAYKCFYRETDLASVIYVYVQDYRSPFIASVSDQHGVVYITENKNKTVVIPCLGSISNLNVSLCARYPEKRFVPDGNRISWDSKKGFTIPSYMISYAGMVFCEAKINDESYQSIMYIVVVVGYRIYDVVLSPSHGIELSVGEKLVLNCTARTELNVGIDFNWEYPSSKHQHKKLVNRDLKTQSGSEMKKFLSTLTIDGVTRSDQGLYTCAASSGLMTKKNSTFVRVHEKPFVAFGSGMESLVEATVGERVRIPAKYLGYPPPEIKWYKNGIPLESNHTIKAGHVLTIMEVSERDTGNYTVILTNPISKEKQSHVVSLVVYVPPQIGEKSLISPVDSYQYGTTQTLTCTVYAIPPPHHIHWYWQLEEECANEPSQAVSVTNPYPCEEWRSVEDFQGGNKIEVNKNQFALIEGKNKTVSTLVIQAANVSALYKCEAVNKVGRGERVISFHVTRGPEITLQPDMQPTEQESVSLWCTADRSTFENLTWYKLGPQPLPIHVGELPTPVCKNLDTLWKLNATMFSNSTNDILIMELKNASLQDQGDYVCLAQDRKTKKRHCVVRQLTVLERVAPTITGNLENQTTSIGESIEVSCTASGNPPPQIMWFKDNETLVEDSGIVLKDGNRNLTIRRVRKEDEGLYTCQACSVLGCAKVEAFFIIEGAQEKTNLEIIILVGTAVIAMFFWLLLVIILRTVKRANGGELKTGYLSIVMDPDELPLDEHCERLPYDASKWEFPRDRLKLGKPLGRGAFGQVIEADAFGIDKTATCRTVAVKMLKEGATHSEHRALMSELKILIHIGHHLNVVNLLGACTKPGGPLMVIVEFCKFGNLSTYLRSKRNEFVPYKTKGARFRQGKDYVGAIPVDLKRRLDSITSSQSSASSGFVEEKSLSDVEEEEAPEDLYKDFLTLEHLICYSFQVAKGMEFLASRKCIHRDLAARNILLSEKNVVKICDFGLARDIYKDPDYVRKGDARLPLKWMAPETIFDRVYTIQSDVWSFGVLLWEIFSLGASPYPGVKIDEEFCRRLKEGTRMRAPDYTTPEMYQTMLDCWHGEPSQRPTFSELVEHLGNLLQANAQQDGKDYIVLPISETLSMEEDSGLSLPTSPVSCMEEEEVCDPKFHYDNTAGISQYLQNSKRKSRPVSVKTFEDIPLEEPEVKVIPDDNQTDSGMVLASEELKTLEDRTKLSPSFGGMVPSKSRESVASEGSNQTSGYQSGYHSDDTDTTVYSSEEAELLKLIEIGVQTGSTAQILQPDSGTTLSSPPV
Sequence of Serine/threonine-protein kinase 10 (Homo sapiens) (O94804 whole entry, looked up): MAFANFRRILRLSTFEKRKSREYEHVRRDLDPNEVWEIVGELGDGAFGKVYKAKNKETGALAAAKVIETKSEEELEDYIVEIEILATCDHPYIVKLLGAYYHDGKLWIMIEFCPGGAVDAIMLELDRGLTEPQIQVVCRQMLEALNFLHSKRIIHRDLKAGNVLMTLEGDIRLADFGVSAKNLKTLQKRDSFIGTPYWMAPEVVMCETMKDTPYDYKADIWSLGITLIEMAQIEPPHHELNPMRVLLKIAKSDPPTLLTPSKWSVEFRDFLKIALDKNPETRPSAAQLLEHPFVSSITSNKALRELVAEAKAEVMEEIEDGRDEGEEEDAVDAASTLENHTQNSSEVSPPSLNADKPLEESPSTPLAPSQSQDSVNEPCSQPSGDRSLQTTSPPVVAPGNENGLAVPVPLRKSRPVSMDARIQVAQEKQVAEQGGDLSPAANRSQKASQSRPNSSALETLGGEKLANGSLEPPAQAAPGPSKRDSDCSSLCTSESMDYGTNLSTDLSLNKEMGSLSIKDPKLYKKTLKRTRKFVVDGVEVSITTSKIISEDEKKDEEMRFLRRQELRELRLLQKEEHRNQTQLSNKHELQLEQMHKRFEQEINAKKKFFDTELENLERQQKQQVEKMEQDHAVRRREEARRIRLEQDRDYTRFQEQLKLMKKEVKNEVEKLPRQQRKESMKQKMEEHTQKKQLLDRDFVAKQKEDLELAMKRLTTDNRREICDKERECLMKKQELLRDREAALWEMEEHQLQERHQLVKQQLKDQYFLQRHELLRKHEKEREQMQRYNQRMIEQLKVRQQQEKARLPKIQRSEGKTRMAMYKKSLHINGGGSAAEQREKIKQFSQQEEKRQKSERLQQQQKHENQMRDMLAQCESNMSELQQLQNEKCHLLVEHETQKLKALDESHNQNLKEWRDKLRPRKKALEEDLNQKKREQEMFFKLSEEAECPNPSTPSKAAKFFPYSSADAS

With `COc1cc2nccc(Oc3ccc(NC(=S)NC(=O)c4ccccc4C)cc3)c2cc1OC`, the residual activity in assay [1] was 79%; in assay [2], 4%; in assay [3] it was 3%; in assay [4], 60%; in assay [5], 28%; in [6], 98%. Besides, the residual activity worked out at 90% in assay [7], 6% in assay [8], 7% in assay [9] and 1% in [10].

In the case of `NC(=O)Nc1sc(-c2ccc(F)cc2)cc1C(N)=O`, the residual activity came out at 33% in assay [1]; 41% in assay [2]; 6% in [3]; 46% in [4]; 7% in [5]; 92% in [6]. For the same compound, in [7], the residual activity came to 73%.

As for `O=C(c1cc2cc(O)ccc2[nH]1)c1cc2cc(O)ccc2[nH]1`, the residual activity in assay [1] worked out at 33%; in [2], 18%; in [3], 3%; in [4], 74%; in [5], 41%; in assay [6], 100%. In addition, the residual activity in assay [8] is 55%; in assay [9], 20%; in [10], 16%.

Take `O=C1NC(=O)C(c2cn(CCCO)c3ncccc23)=C1c1cnccn1`: the residual activity in [1] was determined as 86%; in [2], 64%; in assay [3], 63%; in assay [5], 80%; in assay [6] it was 85%; in [7], 75%. Also, the residual activity in [8] was found to be 94%; in assay [9] it was 80%.

`NCCNc1ncc(C(N)=O)c(Nc2cccc(C(F)(F)F)c2)n1`: the residual activity came out at 46% in assay [1]; 101% in [2]; 78% in assay [3]; 102% in assay [4]; 50% in assay [5]; 74% in assay [6]. In addition, the residual activity stood at 20% in assay [7] and 80% in [10].

Turning to `Cn1c2ccccc2c2c3c(c4c5ccccc5n(CCC#N)c4c21)CNC3=O`, the residual activity stood at 9% in assay [1]; 7% in assay [2]; 6% in assay [3]; 48% in assay [4]; 20% in assay [5]; 82% in [6]. For the same compound, the residual activity came to 96% in assay [7], 21% in assay [8] and 8% in assay [9].

As to `Nc1ncnc2[nH]nc(Nc3ccc(F)cc3)c12`, the residual activity was 92% in [1]; 97% in assay [2]; 54% in assay [3]; 90% in assay [4]; 58% in [5]; 102% in assay [6]. Also, the residual activity in [8] worked out at 53%; in [9] it was 7%; in [10] it was 49%.

For `CSc1nc(-c2ccc(F)cc2)c(-c2ccnc(NC(C)c3ccccc3)c2)[nH]1` (centres undefined), the residual activity in assay [1] is -3%; in assay [3], 87%; in [5], 71%; in assay [7], 98%; in assay [9] it was 96%; in [10], 85%.

Turning to `N#C/C(=C1/Nc2ccccc2S1)c1ccnc(NCCc2cccnc2)n1`, the residual activity was 96% in assay [6], 81% in assay [7], 78% in assay [8] and 39% in [9].

On to `Fc1ccc(-c2nc3n(c2-c2ccncc2)CCS3)cc1`, for which the residual activity in assay [1] was 7%; in assay [9], 99%.

As for `Oc1cccc(-c2nc(N3CCOCC3)c3oc4ncccc4c3n2)c1`, the residual activity in assay [8] worked out at 96%; in [9], 87%.

For the compound `Nc1nccc(-c2c(-c3ccc(F)cc3)ncn2C2CCNCC2)n1`, the residual activity in assay [1] was 22%; in assay [4], 64%; in [5], 25%.

Consider `O=C1Cc2c([nH]c3ccc(Br)cc23)-c2ccccc2N1`, for which the residual activity in [2] was 74%; in assay [3], 31%; in [4], 89%; in assay [5], 80%; in assay [6] it was 97%; in [7], 95%. For the same compound, the residual activity in assay [8] came out at 96%; in [9] it was 56%.

In the case of `O=C(Nc1nc2ccccc2n1CCN1CCOCC1)c1cccc([N+](=O)[O-])c1`, the residual activity in assay [4] came to 105%; in assay [5] it was 88%; in assay [6], 100%; in assay [7], 100%.

Regarding `O=C(Nc1ccc(Cl)cc1)c1ccccc1NCc1ccncc1`, the residual activity in assay [1] turned out to be 123%; in assay [2], 3%; in assay [3], 4%; in [6], 101%; in assay [7], 99%; in assay [8], 82%. The residual activity in assay [9] turned out to be 64%.

Take `COc1ccc(-c2cnc3c(-c4ccsc4)cnn3c2)cc1`: the residual activity in assay [2] was 88%; in assay [3], 68%; in assay [10] it was 139%.

On to `NC(=O)c1ccc(-c2nc(-c3ccc4c(c3)OCCO4)c(-c3ccccn3)[nH]2)cc1`, for which the residual activity in [8] was 65%; in assay [9], 68%.

For `COc1ccc(Cl)cc1NC(=O)Nc1cc(C)nc2ccccc12`, the residual activity in [1] came to 78%; in assay [7] it was 95%; in assay [8], 96%; in [9], 96%.

For `CCOC(=O)c1c(C)[nH]c(/C=C2\C(=O)Nc3ccccc32)c1C`, the residual activity is 16% in [2] and 28% in assay [3].

Turning to `O=C1NC(=O)C(c2c[nH]c3ccccc23)=C1c1c[nH]c2ccccc12`, the residual activity is -3% in assay [1]; 16% in assay [2]; 2% in assay [3]; 50% in [5]; 100% in [6]; 97% in assay [7]. Besides, the residual activity is 39% in [8], 15% in assay [9] and 78% in [10].

With `O=c1cc(N2CCOCC2)oc2c(-c3ccccc3)cccc12`, the residual activity in [4] amounted to 101%; in assay [5], 80%.

As for `NC(=O)c1cccc(-c2cc(Nc3ccc(OC(F)(F)F)cc3)ncn2)c1`, the residual activity in assay [2] came out at 100%; in [3], 89%; in assay [5], 94%; in assay [6], 95%; in [7], 98%; in assay [10], 139%.

Regarding `Nc1n[nH]c2nc3ccccc3nc12`, the residual activity came out at 66% in assay [1]; 89% in assay [4]; 67% in [5]; 126% in assay [6]; 88% in assay [7]; 88% in assay [8]. In addition, in [9], the residual activity worked out at 78%.

For the compound `COc1ccc(CNC(=O)Nc2ncc([N+](=O)[O-])s2)cc1`, the residual activity in assay [1] was 57%; in assay [10], 80%.

`O=C1Cc2c([nH]c3ccc([N+](=O)[O-])cc23)-c2ccccc2N1`: the residual activity is 66% in assay [1]; 52% in assay [2]; 42% in assay [3]; 102% in assay [8]; 110% in assay [9]; 22% in assay [10].

Regarding `COc1cc2nccc(Oc3ccc(NC(=O)Nc4cc(C)on4)c(Cl)c3)c2cc1OC`, the residual activity in assay [4] came out at 67%; in assay [5], 14%; in assay [6] it was 99%; in [7] it was 101%; in [8] it was 8%; in assay [9], 8%. Moreover, the residual activity in assay [10] is 3%.

As for `N#C/C(=C\c1ccc(O)c(O)c1)C(=O)NCc1ccccc1`, the residual activity stood at 72% in assay [1], 87% in assay [3], 102% in assay [6] and 100% in assay [7].

For the compound `Cc1cc(C)c(/C=C2\C(=O)Nc3ccccc32)[nH]1`, the residual activity in assay [2] amounted to 4%; in [3], 2%; in [9], 45%.

In the case of `CC(C)[C@H](CO)Nc1nc(Nc2cc(N)cc(Cl)c2)c2ncn(C(C)C)c2n1`, the residual activity amounted to 67% in [1]; 85% in assay [5]; 72% in assay [7]; 57% in [8]; 17% in [9].

`COc1ccc(COc2ccc(Cc3cnc(N)nc3N)cc2OC)cc1`: in assay [10], the residual activity came out at 110%.

`O=c1c(-c2ccc(F)cc2)c(-c2ccncc2)[nH]n1-c1ccc(Cl)cc1`: the residual activity is -2% in assay [1], 102% in [2], 54% in assay [3] and 99% in assay [9].

Consider `O=S(=O)(c1cccc2cnccc12)N1CCCNCC1`, for which the residual activity in [6] is 100%.

As to `O=C(c1ccccc1)c1ccc(N2CCOCC2)cc1O`, the residual activity was found to be 53% in assay [1]; 99% in assay [2]; 96% in assay [3]; 80% in assay [5]; 91% in assay [8]; 91% in assay [9]. The residual activity in [10] amounted to 137%.

With `O=C1NC(=O)C(c2cn(CCCn3ccnc3)c3ccccc23)=C1Nc1ccccc1`, the residual activity in assay [1] amounted to 68%; in [2] it was 73%; in [3], 22%; in assay [5] it was 41%; in assay [6], 100%; in [7], 103%. Further, the residual activity in [8] turned out to be 21%; in assay [9], 6%; in [10], 130%.

For the compound `CN([C@@H](Cc1ccc(OS(=O)(=O)c2cccc3cnccc23)cc1)C(=O)N1CCN(c2ccccc2)CC1)S(=O)(=O)c1cccc2cnccc12`, the residual activity in [1] stood at 75%; in assay [4], 99%; in assay [5] it was 86%; in assay [10], 144%.

Consider `CC(C)N(CCC(=O)c1ccc2ccccc2c1)Cc1ccccc1`, for which the values for the residual activity in assay [1], in [3] and in assay [5] were 84%, 85% and 85%, respectively.

With `N#Cc1c(NC(=O)c2cccc3ccccc23)sc2c1CCCC2`, the residual activity came to 0% in assay [1]; 96% in assay [3]; 92% in [4]; 82% in [5]; 86% in assay [6]; 93% in assay [7]. For the same compound, the residual activity in assay [8] turned out to be 90%; in assay [9], 92%.

For the compound `O=C1C(Cl)=C(N2C(=O)CCC2=O)C(=O)c2ccccc21`, the residual activity in [1] was 94%; in assay [4] it was 88%; in [5] it was 81%; in assay [6] it was 94%; in assay [7] it was 89%; in [8] it was 95%. The residual activity in [9] was 90%; in [10] it was 76%.

For `O=S(=O)(NCCNC/C=C/c1ccc(Br)cc1)c1cccc2cnccc12`, the residual activity in assay [3] was 62%; in assay [4], 79%; in [5], 29%; in assay [8], 71%; in [9], 53%.

For the compound `O=C1Nc2ccccc2/C1=C\c1c(Cl)[nH]c2ccccc12`, the residual activity in assay [1] came to 47%; in assay [3] it was 30%; in [5] it was 71%; in assay [8] it was 84%; in assay [9] it was 36%; in [10] it was 83%.

Source of the values: ChEMBL document CHEMBL2218924, “A broad activity screen in support of a chemogenomic map for kinase signalling research and drug discovery” (Biochem J, 2013).
